T1: MDM4 26-106 SWIB (domain begin residue: 26, domain end residue: 106), O15151
T1 chain: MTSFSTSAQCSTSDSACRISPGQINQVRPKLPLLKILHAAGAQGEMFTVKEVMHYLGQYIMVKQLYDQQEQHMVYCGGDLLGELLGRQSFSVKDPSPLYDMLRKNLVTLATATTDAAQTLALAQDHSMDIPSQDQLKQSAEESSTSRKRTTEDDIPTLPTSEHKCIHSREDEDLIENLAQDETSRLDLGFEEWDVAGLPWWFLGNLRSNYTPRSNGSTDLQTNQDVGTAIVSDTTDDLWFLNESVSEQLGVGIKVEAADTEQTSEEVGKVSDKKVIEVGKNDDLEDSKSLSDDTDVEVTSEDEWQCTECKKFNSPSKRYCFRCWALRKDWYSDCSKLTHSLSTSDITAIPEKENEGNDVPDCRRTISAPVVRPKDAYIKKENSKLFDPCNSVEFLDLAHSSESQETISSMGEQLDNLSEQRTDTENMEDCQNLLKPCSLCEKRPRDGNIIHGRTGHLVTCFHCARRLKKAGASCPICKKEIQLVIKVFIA

T2: NFKBIA 70-282 EF-hand_6 (domain begin residue: 70, domain end residue: 282), P25963
T2 chain: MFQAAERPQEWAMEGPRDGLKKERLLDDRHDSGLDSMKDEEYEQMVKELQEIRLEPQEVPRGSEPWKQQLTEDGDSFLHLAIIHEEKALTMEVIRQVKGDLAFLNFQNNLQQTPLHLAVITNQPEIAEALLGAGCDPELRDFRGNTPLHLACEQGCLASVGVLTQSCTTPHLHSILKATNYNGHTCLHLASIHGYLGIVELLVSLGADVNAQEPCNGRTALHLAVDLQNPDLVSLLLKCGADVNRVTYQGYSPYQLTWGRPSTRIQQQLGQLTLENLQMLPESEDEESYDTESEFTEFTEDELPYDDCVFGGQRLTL

T3: NR1H3 204-447 Hormone_recep (domain begin residue: 204, domain end residue: 447), Q13133
T3 chain: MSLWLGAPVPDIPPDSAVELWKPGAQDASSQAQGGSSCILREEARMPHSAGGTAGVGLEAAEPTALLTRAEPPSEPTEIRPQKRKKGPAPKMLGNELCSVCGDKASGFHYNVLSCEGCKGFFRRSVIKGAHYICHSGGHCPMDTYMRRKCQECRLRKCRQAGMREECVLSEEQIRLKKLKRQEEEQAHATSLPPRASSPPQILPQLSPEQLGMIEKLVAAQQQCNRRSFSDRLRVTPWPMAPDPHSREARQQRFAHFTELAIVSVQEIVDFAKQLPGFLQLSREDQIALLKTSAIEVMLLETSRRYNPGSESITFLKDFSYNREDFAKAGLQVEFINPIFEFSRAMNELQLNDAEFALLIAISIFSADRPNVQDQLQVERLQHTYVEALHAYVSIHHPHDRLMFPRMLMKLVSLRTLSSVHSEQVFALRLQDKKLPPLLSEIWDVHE

T4: NR1D2 386-579 Hormone_recep (domain begin residue: 386, domain end residue: 579), Q14995
T4 chain: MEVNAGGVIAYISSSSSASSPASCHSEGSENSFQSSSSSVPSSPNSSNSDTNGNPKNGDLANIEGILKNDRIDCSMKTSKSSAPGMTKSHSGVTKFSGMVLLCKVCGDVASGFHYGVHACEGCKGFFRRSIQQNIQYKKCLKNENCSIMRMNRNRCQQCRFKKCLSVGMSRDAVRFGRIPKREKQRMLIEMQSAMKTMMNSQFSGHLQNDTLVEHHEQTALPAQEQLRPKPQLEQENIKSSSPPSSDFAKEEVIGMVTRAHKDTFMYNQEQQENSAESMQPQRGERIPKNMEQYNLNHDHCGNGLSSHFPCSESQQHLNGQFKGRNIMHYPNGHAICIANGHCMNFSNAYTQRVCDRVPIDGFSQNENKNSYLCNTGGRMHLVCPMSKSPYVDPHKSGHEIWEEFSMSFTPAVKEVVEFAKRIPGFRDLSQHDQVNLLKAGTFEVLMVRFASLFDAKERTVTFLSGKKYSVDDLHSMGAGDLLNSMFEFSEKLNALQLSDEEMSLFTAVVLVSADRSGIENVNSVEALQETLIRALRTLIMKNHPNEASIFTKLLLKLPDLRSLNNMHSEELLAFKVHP

T5: MYL6 4-151 EF-hand_6 (domain begin residue: 4, domain end residue: 151), P60660
T5 chain: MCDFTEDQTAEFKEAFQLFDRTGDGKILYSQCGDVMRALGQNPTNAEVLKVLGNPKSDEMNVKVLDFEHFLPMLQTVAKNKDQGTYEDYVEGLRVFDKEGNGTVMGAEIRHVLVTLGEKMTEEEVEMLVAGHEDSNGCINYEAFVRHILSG

T6: SND1 650-910 TUDOR+SNase (domain begin residue: 650, domain end residue: 910), Q7KZF4
T6 chain: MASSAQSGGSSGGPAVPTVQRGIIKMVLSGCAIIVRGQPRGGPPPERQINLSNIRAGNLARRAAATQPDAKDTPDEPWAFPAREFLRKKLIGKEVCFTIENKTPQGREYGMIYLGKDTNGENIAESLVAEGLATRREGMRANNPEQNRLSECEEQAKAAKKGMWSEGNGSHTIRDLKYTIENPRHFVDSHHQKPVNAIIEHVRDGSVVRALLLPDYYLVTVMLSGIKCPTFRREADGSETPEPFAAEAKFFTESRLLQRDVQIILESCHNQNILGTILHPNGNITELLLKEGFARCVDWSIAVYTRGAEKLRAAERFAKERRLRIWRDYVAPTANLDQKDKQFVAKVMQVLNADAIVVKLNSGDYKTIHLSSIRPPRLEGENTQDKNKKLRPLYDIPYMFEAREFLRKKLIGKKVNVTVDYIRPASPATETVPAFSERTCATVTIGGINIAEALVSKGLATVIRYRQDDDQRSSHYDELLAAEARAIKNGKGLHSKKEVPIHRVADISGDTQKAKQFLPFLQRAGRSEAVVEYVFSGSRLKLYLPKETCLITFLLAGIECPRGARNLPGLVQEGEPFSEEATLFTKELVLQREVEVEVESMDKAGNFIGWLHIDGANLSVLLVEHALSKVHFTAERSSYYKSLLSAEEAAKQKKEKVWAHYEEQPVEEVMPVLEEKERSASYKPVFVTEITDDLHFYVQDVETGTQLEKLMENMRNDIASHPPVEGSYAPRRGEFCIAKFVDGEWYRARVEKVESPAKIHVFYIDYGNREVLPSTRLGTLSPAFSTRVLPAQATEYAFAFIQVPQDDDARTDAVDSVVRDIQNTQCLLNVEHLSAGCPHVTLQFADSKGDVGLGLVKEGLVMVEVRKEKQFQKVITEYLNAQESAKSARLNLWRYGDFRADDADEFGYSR

T7: NR1H2 203-460 Hormone_recep (domain begin residue: 203, domain end residue: 460), P55055
T7 chain: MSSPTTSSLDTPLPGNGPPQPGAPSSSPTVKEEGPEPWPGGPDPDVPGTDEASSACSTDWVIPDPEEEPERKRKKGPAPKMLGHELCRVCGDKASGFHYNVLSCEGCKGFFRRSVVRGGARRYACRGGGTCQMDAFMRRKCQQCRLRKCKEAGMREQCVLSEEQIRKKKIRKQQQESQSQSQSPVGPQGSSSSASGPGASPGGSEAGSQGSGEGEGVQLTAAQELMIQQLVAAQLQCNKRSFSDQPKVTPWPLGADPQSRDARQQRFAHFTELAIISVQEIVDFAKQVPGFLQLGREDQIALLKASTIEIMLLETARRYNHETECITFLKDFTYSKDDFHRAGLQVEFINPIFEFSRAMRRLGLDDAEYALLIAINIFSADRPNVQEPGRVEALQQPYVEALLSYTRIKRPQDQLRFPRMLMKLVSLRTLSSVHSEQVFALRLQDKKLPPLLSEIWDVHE

Chain of MAD2L1 2-205 HORMA (domain begin residue: 2, domain end residue: 205), Q13257 (Q13257 whole entry): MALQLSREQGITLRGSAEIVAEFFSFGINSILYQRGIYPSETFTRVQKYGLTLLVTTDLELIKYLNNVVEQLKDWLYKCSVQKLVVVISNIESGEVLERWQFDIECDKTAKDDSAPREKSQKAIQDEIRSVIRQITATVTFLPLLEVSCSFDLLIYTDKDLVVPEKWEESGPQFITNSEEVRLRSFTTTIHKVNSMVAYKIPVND

In one assay the target is T1, MDM4 26-106 SWIB (domain begin residue: …. Nature of the assay: phage ELISA signal ratio (GST-PRM binding over GST background); higher = stronger binding of peptide-phage to the PRM. The method, boiled down:
(§1)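 Human peptide recognition domains were expressed in 96-well plates as fusions to the C-terminus of glutathione S-transferase (GST) and selected against an M13 phage library displaying randomized hexadecapeptides, cysteine-free and glycine-flanked, on the gene-8 major coat protein. Five selection rounds were run, and approximately 48 individual clones from rounds 4 and 5 were tested by phage ELISA. Each value is the ELISA signal on the GST-domain fusion divided by the signal on GST alone. Positive clones were sequenced.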
(An ELISA detects its analyte on a solid surface through an enzyme-linked reagent.)
YDFSQYWDAIPEQFIV: the “phage ELISA signal ratio” value stood at 18.1.
Turning to FVEMWNDMMFEDWDLV, the “phage ELISA signal ratio” value was 26.4.
VEHEFLWHWGQIDFMM: the “phage ELISA signal ratio” value came to 16.
The same measure, in the same setting: in the case of TFSESWATLTSTSEWM it was 20.4.
Still for that read-out and setting: in the case of AVFSQLWEAMPAVDWT it was 14.9; in that of MVEQQVFWYLWMELMN, 19.4.

In a further assay the target is T2, NFKBIA 70-282 EF-hand_6 (domain begin …. The description is as above. The method in brief: as §1
Consider MYRAPDAYDDHQVYVS, for which the “phage ELISA signal ratio” value was 7.46.
Same read-out and setting: to DQPPPSYSVLTPDVAL belongs 13.8; to QPLPPPPPPSSIPAPA, 5.2.
On the same count and under the same terms, to EWFTDHNGADVWLELP belongs 4.99; to YMVEEHYYDLMQMLGS, 11; to YFEMLEDDGVWTAPNW, 4.27.

In the next assay the target is MSH6 89-203 PWWP (domain begin residue: 89, domain end residue: 203), P52701. Described as above. The method, boiled down: as §1
Chain of MSH6 89-203 PWWP (domain begin residue: 89, domain end residue: 203), P52701 (P52701 whole entry): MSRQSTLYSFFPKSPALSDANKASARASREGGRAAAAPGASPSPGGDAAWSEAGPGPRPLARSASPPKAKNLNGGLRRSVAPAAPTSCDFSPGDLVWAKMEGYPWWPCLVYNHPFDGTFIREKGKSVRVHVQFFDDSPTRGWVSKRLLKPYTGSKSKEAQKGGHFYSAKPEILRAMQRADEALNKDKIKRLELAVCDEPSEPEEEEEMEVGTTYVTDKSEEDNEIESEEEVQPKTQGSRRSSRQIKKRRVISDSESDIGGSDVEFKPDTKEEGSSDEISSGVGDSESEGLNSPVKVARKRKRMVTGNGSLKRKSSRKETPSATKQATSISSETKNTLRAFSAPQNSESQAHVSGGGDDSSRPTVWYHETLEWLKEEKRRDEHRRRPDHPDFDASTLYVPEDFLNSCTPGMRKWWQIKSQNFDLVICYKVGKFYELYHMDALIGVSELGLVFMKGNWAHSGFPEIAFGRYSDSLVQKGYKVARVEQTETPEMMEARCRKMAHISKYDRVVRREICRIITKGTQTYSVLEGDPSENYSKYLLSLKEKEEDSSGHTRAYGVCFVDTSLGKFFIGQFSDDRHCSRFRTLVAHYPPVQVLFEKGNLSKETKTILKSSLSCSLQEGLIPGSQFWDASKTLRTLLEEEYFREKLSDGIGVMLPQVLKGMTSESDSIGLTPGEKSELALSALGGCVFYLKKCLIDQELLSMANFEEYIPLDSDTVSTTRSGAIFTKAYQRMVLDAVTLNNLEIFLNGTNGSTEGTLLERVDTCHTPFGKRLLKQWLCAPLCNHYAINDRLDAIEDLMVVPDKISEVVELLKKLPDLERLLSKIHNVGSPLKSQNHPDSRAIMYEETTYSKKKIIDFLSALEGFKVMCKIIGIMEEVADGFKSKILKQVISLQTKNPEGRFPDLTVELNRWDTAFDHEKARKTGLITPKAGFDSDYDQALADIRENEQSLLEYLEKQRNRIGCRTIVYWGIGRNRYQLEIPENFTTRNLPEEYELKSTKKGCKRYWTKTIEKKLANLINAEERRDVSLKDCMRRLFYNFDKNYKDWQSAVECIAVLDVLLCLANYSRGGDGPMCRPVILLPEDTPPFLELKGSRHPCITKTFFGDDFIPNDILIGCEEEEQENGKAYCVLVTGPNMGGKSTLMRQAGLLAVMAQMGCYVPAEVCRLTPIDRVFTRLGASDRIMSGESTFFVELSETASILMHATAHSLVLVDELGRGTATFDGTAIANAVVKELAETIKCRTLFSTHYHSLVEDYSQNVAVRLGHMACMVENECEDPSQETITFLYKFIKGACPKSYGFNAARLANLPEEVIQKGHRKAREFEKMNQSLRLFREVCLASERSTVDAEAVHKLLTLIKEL
Regarding WYMESLWQPDMMLPKF, the “phage ELISA signal ratio” value stood at 2.63.
In the case of MWWYDGEMEKMIMETL, the “phage ELISA signal ratio” value came out at 4.31.

The target of the next assay is T3, NR1H3 204-447 Hormone_recep (domain …. Described as above. The method in brief:
as §1
On to QDEDVWWAWMMGLGME, for which the “phage ELISA signal ratio” value turned out to be 8.99.
Still for that read-out and setting: in the case of VDPDWWDWMMSQLDTN it was 6.41.

The next assay deals with MAD2L1 2-205 HORMA (domain begin residue: 2, domain end residue: 205), Q13257. The description is as above. The method, boiled down:
as §1
As to WYIIRGPMWHEPHVIE, the “phage ELISA signal ratio” value was determined as 8.9.
Same read-out and setting: to QHSAMSAVWHFGPMWY belongs 15; to TWWHLAGPRSHLTTSY, 12.8; to VWYRFEPAPMPKPHGQ, 20.4.
On the same count and under the same terms, in the case of VWYHWQPPDSPINVIE it was 11.6; in that of PQTGHWIKFPKPWLEN, 15.5; in that of SWLRFKAEPPQHIAQL, 9.
The same measure, in the same setting: to YSIWMMEPPKVAPKAE belongs 15.

For another assay, the target named is T4, NR1D2 386-579 Hormone_recep (domain …. The description is as above. The method, boiled down: as §1
On to WQDAWMQAMEQIYPPL, for which the “phage ELISA signal ratio” value was found to be 6.57.
Still for that read-out and setting: to ENLTALIMAFFSETIQ belongs 9.19.

For a further assay, the target named is T5, MYL6 4-151 EF-hand_6 (domain begin …. The assay is described as above. The method, boiled down: as §1
YFYTQVNGIWYKWVLS: the “phage ELISA signal ratio” value amounted to 4.86.
On the same count and under the same terms, in the case of TMMPIWSEGQWWWGHI it was 3.17.

For another assay, the target named is T6, SND1 650-910 TUDOR+SNase (domain begin …. Described as above. The method, boiled down: as §1
Take MWWYDGEMEKMIMETL: the “phage ELISA signal ratio” value was determined as 7.5.

Another assay deals with T7, NR1H2 203-460 Hormone_recep (domain …. The description is as above. The method, boiled down:
as §1
Consider DNPNLTPGLWSWYTFF, for which the “phage ELISA signal ratio” value came to 11.4.

The values above are taken from the supplement of paper PMC7724964.
